Experimental data reported in PubChem BioAssay (NCI).
Compounds without any hit were thinned out: in the full panel of roughly 79,000, 15% have a hit. Activity calls are given as the source filed them. Cut-off read from the data, not from the text of the source: active = growth inhibition above about 70%; inactive = the rest.

Experiments:
[1] = NCI Yeast Anticancer Drug Screen. Data for the wt1 strain (AID 149);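 note: 0% = growth of vehicle-treated wt1 cultures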; conditions: S. cerevisiae wt1 strain (SPY 50644) growth inhibition, stronger effect = higher value
Summary of the method: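 Yeast wt1 strain exposed to compounds; growth inhibition measured relative to vehicle-treated controls.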

[2] = NCI Yeast Anticancer Drug Screen. Data for the rad50EPP+ strain (AID 151);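 note: 0% = growth of vehicle-treated control cultures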; conditions: S. cerevisiae rad50 mutant strain, stronger effect = higher value
Summary of the method: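 In this screen, rad50EPP+ yeast were exposed to compounds. Growth inhibition was scored against vehicle-treated controls.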

[3] = NCI Yeast Anticancer Drug Screen. Data for the mgt1 strain (AID 153); conditions: S. cerevisiae mgt1 mutant growth inhibition, stronger effect = higher value
Summary of the method: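 mgt1 strain exposed; growth vs vehicle control recorded as inhibition.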

[4] = NCI Yeast Anticancer Drug Screen. Data for the rad50 strain (AID 155);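 note: 0% = growth of vehicle-only cultures of the same strain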; conditions: S. cerevisiae rad50 strain growth inhibition, stronger effect = higher value
Summary of the method: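 Yeast carrying a defined DNA repair defect were exposed to test compounds, and growth was compared with vehicle-treated controls to give percent inhibition.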

[5] = NCI Yeast Anticancer Drug Screen. Data for the mec2-1 strain (AID 157); conditions: S. cerevisiae mec2-1 strain, stronger effect = higher value
Summary of the method: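 Vehicle-treated cultures served as reference for growth inhibition of compound-exposed mec2-1 yeast.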

[6] = NCI Yeast Anticancer Drug Screen. Data for the rad14 strain (AID 159);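 note: 0% = growth of vehicle-treated control cultures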; conditions: S. cerevisiae rad14 strain growth inhibition, stronger effect = higher value
Summary of the method: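 Yeast cells carrying a defined DNA-repair defect were exposed to compounds, and growth inhibition was calculated relative to vehicle-treated control cultures.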

[7] = NCI Yeast Anticancer Drug Screen. Data for the sgs1 mgt1 strain (AID 161);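 note: 0% = growth of cultures given vehicle only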; conditions: S. cerevisiae sgs1 mgt1 strain, stronger effect = higher value
Summary of the method: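 Genetically altered yeast, compound exposure, growth inhibition relative to vehicle.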

[8] = NCI Yeast Anticancer Drug Screen. Data for the CLN2oe strain (AID 163);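 note: 0% = growth of vehicle-only control cultures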; conditions: S. cerevisiae CLN2oe strain, stronger effect = higher value
Summary of the method: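 Inhibition relative to vehicle-treated yeast is reported. Cells: strain with genetic alteration in cell-cycle control, grown with compound.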

[9] = NCI Yeast Anticancer Drug Screen. Data for the cln2 rad14 strain (AID 165);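 note: 0% = growth equal to vehicle treated cultures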; conditions: S. cerevisiae cln2 rad14 strain, stronger effect = higher value
Summary of the method: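 Each compound was tested on cln2 rad14 yeast. Inhibition of growth was calculated against vehicle-exposed controls.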

[10] = NCI Yeast Anticancer Drug Screen. Data for the bub3 strain (AID 167); conditions: S. cerevisiae bub3 mutant strain, stronger effect = higher value
Summary of the method: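 Compounds were applied to a genetically altered yeast strain carrying a cell-cycle control defect. Growth inhibition was scored against vehicle-treated controls.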

[11] = NCI Yeast Anticancer Drug Screen. Data for the wt2 strain (AID 169);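 note: 0% = growth of vehicle-treated yeast cultures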; conditions: S. cerevisiae wt2 strain growth inhibition, stronger effect = higher value
Summary of the method: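 Inhibition of yeast growth was determined after compound treatment, normalised to controls receiving only vehicle.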

[12] = NCI Yeast Anticancer Drug Screen. Data for the sgs1 strain (AID 173);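 note: 0% = growth of vehicle-only control cultures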; conditions: S. cerevisiae sgs1 mutant, stronger effect = higher value
Summary of the method: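 Screen format: yeast with repair or checkpoint alterations, compound exposure, growth read relative to vehicle.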

[13] = NCI Yeast Anticancer Drug Screen. Data for the mlh1 rad18 strain (AID 175); conditions: S. cerevisiae mlh1 rad18 strain growth inhibition, stronger effect = higher value
Summary of the method: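 Vehicle-treated cultures served as the reference for growth inhibition in a yeast strain carrying DNA damage repair alterations exposed to each compound.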

[14] = NCI Yeast Anticancer Drug Screen. Data for the rad18 strain (AID 177); conditions: S. cerevisiae rad18 mutant growth inhibition, stronger effect = higher value
Summary of the method: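 Test articles were incubated with altered yeast defective in DNA damage repair. Results are given as inhibition of growth versus vehicle.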

[15] = NCI Yeast Anticancer Drug Screen. Data for the mlh1 strain (AID 171);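 note: 0% = growth of vehicle-treated control cultures of the same strain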; conditions: S. cerevisiae mlh1 strain growth inhibition, stronger effect = higher value
Summary of the method: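 Vehicle-normalised growth inhibition of a repair- or checkpoint-altered yeast strain following compound treatment.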

[16] = at 5.0 µM (retest, dose inferred, filed as 0.5)
[17] = at 50.0 µM (retest, dose inferred, filed as 5.0)

Measured: growth inhibition

Nc1cccc2cc(Cl)cnc12
inactive: [1]; at 1.2 µM -26% | [1]; at 3.7 µM -26% | [1]; at 11.0 µM -28% | [1]; at 33.0 µM -23% | [1]; at 100.0 µM 63% | [2]; at 1.2 µM -3% | [2]; at 3.7 µM 5% | [2]; at 11.0 µM 11% | [2]; at 33.0 µM 39% | [3]; at 1.2 µM -2% | [3]; at 3.7 µM -2% | [3]; at 11.0 µM 7% | [3]; at 33.0 µM 10% | [3]; at 100.0 µM 64% | [4]; at 1.2 µM 18% | [4]; at 3.7 µM 24% | [4]; [16] 62% | [4]; at 11.0 µM 31% | [4]; at 33.0 µM 47% | [5]; at 1.2 µM 12% | [5]; at 3.7 µM 10% | [5]; [16] 53% | [5]; at 11.0 µM 13% | [5]; at 33.0 µM 7% | [5]; at 50.0 µM 20.9% | [6]; at 1.2 µM -36% | [6]; at 3.7 µM -31% | [6]; at 11.0 µM -36% | [6]; at 33.0 µM -31% | [6]; at 100.0 µM 58% | [7]; [16] 3% | [7]; [17] 10% | [7]; at 50.0 µM 59.7% | [8]; at 1.2 µM 2% | [8]; at 3.7 µM -4% | [8]; at 11.0 µM -23% | [8]; at 33.0 µM -16% | [8]; at 100.0 µM 38% | [9]; [16] 52% | [9]; [17] 41% | [9]; at 50.0 µM 49.3% | [10]; at 1.2 µM 3% | [10]; at 3.7 µM 10% | [10]; [16] 41% | [10]; at 11.0 µM 8% | [10]; at 33.0 µM 13% | [10]; [17] 18% | [10]; at 50.0 µM 38.5% | [11]; at 1.2 µM -34% | [11]; at 3.7 µM -18% | [11]; at 11.0 µM -20% | [11]; at 33.0 µM -15% | [11]; at 100.0 µM 34% | [12]; at 1.2 µM -32% | [12]; at 3.7 µM -31% | [12]; at 11.0 µM -14% | [12]; at 33.0 µM 0% | [12]; at 100.0 µM 64% | [13]; [16] 55% | [13]; at 50.0 µM 67.3% | [14]; at 1.2 µM 13% | [14]; at 3.7 µM 27% | [14]; at 11.0 µM 61%
active: [2]; at 100.0 µM 76% | [4]; [17] 98% | [4]; at 50.0 µM 71% | [4]; at 100.0 µM 87% | [5]; [17] 98% | [5]; at 100.0 µM 78% | [10]; at 100.0 µM 81% | [13]; [17] 100% | [14]; at 33.0 µM 82% | [14]; at 100.0 µM 90%

CN(C)c1ccc(/C=C/c2ccnc3ccc4ccccc4c23)cc1
active: [4]; at 100.0 µM 70% | [5]; at 33.0 µM 82% | [5]; at 100.0 µM 82% | [6]; at 33.0 µM 83% | [6]; at 100.0 µM 80% | [7]; [17] 76% | [7]; at 50.0 µM 91.4% | [10]; at 33.0 µM 83% | [10]; at 50.0 µM 70% | [10]; at 100.0 µM 79% | [12]; at 33.0 µM 77% | [13]; at 50.0 µM 72% | [14]; at 11.0 µM 75% | [14]; at 33.0 µM 84% | [14]; at 100.0 µM 75%
inactive: [1]; at 1.2 µM -6% | [1]; at 3.7 µM -9% | [1]; at 11.0 µM -6% | [1]; at 33.0 µM 34% | [1]; at 100.0 µM 48% | [2]; at 1.2 µM 2% | [2]; at 3.7 µM 8% | [2]; at 11.0 µM 15% | [2]; at 33.0 µM 4% | [2]; at 100.0 µM -14% | [3]; at 1.2 µM -3% | [3]; at 3.7 µM -2% | [3]; at 11.0 µM 45% | [3]; at 33.0 µM 69% | [3]; at 100.0 µM 58% | [4]; at 1.2 µM -7% | [4]; at 3.7 µM 3% | [4]; [16] 9% | [4]; at 11.0 µM 30% | [4]; at 33.0 µM 67% | [4]; [17] -7% | [4]; at 50.0 µM 69% | [5]; at 1.2 µM -7% | [5]; at 3.7 µM -7% | [5]; [16] -7% | [5]; at 11.0 µM 4% | [5]; [17] -18% | [5]; at 50.0 µM 27.3% | [6]; at 1.2 µM -5% | [6]; at 3.7 µM -4% | [6]; at 11.0 µM 28% | [7]; [16] -2% | [8]; at 1.2 µM -11% | [8]; at 3.7 µM -16% | [8]; at 11.0 µM -15% | [8]; at 33.0 µM 2% | [8]; at 100.0 µM 55% | [9]; [16] -14% | [9]; [17] 22% | [9]; at 50.0 µM 6.65% | [10]; at 1.2 µM -6% | [10]; at 3.7 µM -8% | [10]; [16] -4% | [10]; at 11.0 µM 6% | [10]; [17] 3% | [11]; at 1.2 µM -6% | [11]; at 3.7 µM -5% | [11]; at 11.0 µM 50% | [11]; at 33.0 µM 61% | [11]; at 100.0 µM 51% | [15]; at 1.2 µM -8% | [15]; at 3.7 µM 0% | [15]; at 11.0 µM 45% | [15]; at 33.0 µM 67% | [15]; at 100.0 µM 68% | [12]; at 1.2 µM -3% | [12]; at 3.7 µM 11% | [12]; at 11.0 µM 67% | [12]; at 100.0 µM 68% | [13]; [16] -3% | [13]; [17] 37% | [14]; at 1.2 µM 2% | [14]; at 3.7 µM 20%
